From PubChem
MCF10A rereplic = DNA re-replication induction in MCF 10a cells. MCF 10A DNA re-replication, Hoechst nuclear intensity, 48 h. 2.9% of 350,000 active. Potency, µM (top dose mostly 46.1 µM), for inactives: top-dose activity, positive = re-replication, usual class: activators. AID 624296; further: % of control where 0% means no effect; nearly all actives have a fitted effect of over 50% in size
KB-V1 MDR tox = KB-V1 MDR subline cytotoxicity. 3.4% of 400,000 active. KB-V1 MDR cells viability, CellTiter-Glo, 72 h. Potency, µM (highest dose often 46.1 µM), hits mostly cytotoxic; further: on the % scale 0 is the no-effect control and ±100 the full control effect; nearly all actives have a fitted effect of over 60% in size
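Following 72 h at 37 degrees C with compound, KB-V1 cell viability was read by CellTiter-Glo luminescence, medium being phenol-red-free DMEM plus 10% FBS; concentration-response parameters came from normalized, curve-fitted qHTS data.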
HT1080NT lethal = kills 2HG-producing HT-1080-NT fibrosarcoma cells | Potency, µM (top dose mostly 46.1 µM), for the others: at the highest dose activity, negative = less viability, hits mostly cytotoxic | HT-1080-NT fibrosarcoma viability, CellTiter-Glo ATP luminescence, 48 h | 1.6% of 360,000 active;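 further: NT is the 2HG producing partner of a matched IDH1 knockdown line; 0% = DMSO-treated cells and -100% = media-only wells without cells; nearly all actives have a fitted effect of over 55% in size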
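750 cells/well, RPMI + 5% FBS; 2 h settle, compound pin-transfer, 48 h at 37 degrees C. CellTiter-Glo 10 min RT, luminescence. Normalized to DMSO and media-only wells.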
HT1080 IDH1KD tx = toxicity to HT-1080 IDH1 knockdown cells (counter line); HT-1080 IDH1 knockdown viability, ATP luminescence, 48 h; Potency, µM (series often up to 46.1 µM), without a hit: at the highest dose activity, negative = toxicity, hits mostly cytotoxic; 2% of 360,000 active; AID 686971;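 further: 0% = DMSO wells and -100% = cell-free medium wells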
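HT-1080-IDH1KD cells (IDH1 knocked down), 750/well in RPMI with 5% FBS, treated with compound 48 h at 37 degrees C. Viability by CellTiter-Glo luminescence, normalised to DMSO and no-cell wells; concentration-response curves classed.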
KB-3-1 cytotox = kills parental KB-3-1 adenocarcinoma cells | KB-3-1 viability, CellTiter-Glo ATP luminescence, 72 h | Potency, µM (series often up to 46.1 µM), actives largely listed as cytotoxic | 1.4% of 400,000 active; further: on the % scale 0 is the no-effect control and ±100 the full control effect; nearly all actives have a fitted effect of over 60% in size
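Screening of KB-3-1 cells (DMEM, 10% FBS, phenol-red free) ran from lowest to highest compound concentration; after 72 h at 37 °C viability was read luminescently and curves fitted.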
SW480 rereplic = induces DNA re-replication in SW480 colon adenocarcinoma cells; SW480 DNA re-replication, Hoechst DNA content imaging, 48 h; Potency, µM (titrated, usually from 46.1 µM), inactives show at the top dose re-replication activation, most hits filed as activators; 1.8% of 340,000 active; further: % of control where 0% means no effect; nearly all actives have a fitted effect of over 55% in size
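Per well, 250 cells were exposed to pinned compound for 48 hr. Nuclear DNA was visualised with Hoechst (40 min, 37 C) and total object intensity recorded by fluorescence scanning.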
Active calls of the source: *; i = inactive; u = inconclusive; x = no result shown; [ ] = another dose, or the depositor's remark. A selection: hits, their analogues and other compounds. The true share with any hit is near 8%. The call rests on the fitted dose curve; in most records, active means well fitted curve in the direction sought with a large enough effect; inconclusive means small, poorly fitted or top-dose-only effect, or another doubt; inactive means no such curve, though single readings can be large; an effect the other way counts as inactive or inconclusive. Potency means the concentration at half of the fitted maximal effect.

SMILES | MCF10A rereplic | KB-V1 MDR tox | HT1080NT lethal | HT1080 IDH1KD tx | KB-3-1 cytotox | SW480 rereplic
CC(C)c1ccc(N=C2N=C(N)c3ccccc32)cc1 | u | u | 18µM* | u | u | -64%
CCc1ccc2nc(N(CCCN(C)C)C(=O)c3ccc(S(=O)(=O)N4CCCc5ccccc54)cc3)sc2c1 | u | 9.2µM* | u | u | u | 29%
CCOC(=O)c1cc(C#N)c(SC)nc1C | 0% | i | 2% | 6% | i | -8%[9.22 µM]
Cc1ccc(NC(=O)c2cc3c(-c4ccccc4)nn(-c4ccccc4)c3s2)cc1 | x | u | x | x | i | x
CC(=O)c1ccc(N2CCN(c3nc4c(S(=O)(=O)c5ccc(C)c(C)c5)nnn4c4ccc(Cl)cc34)CC2)cc1 | x | i | x | x | i | x
CCSC1(SCC)N=C(N)C2(C#N)C(c3ccc(OC)c(OC)c3OC)C12C#N (centres undefined) | 9.2µM* | u | u | u | u | u
CN(C(=O)NCc1noc2ccccc12)c1cccc(Cl)c1 | x | i | x | x | i | x
Cc1cccc(NC(=O)c2oc3ccccc3c2NC(=O)c2cc(=O)c3cc(Cl)ccc3o2)c1 | x | u | x | x | i | x
CCC(Cc1ccccc1)NC(=O)c1csc2c1CCCCC2 (centres undefined) | x | i | x | x | i | x
COc1ccccc1C(=O)NCCn1cc(SCC(=O)Nc2cc(C)on2)c2ccccc21 | u | 8.2µM* | 7% | -6% | i | 3%
COc1ccc(NC(=O)Cc2coc3cc(C)ccc23)cc1S(=O)(=O)N1CCOCC1 | 15% | 18µM* | 2% | 8% | i | 1%
Cn1cc(CN2CCN(Cc3ccccc3)CC2)c(-c2cccc(Cl)c2)n1 | u | i | -4% | 5% | i | -2%
C#C[C@@]1(O)CC[C@@H]2[C@@H]3CCC4=C(CCC(=O)C4)[C@H]3CC[C@]21C | 4%[20.6 µM] | x | x | x | x | 0%[20.6 µM]
N#Cc1sc2nc(-c3cccs3)cc(-c3ccccc3)c2c1N | 3% | i | -6% | -9% | i | -5%
O=C(CSc1ccc(-c2ccco2)nn1)c1ccc(F)cc1 | -12% | 26µM* | 17% | -1% | i | -5%
CN(C)c1ccc(CNC(=O)c2ccc(NC(=O)N3CCCCc4ccccc43)cc2)cc1 | x | i | x | x | i | x
Cc1ccc(S(=O)(=O)N2CCC(=O)N(C(COCc3cccc(C)c3)Cc3ccccc3)CC2)cc1 (centres undefined) | 8.2µM* | i | -9% | -2% | i | u
COc1ccccc1CCNS(=O)(=O)CCNC(=O)c1ccccc1 | 2% | 16µM* | 5% | 4% | i | 0%
N=c1c(C(=O)NCc2ccccc2)cc2c(=O)n3ccccc3nc2n1Cc1ccco1 | 13µM* | i | -21% | -11% | i | 16µM*
CC(=O)Nc1ccccc1-c1nc2ccccc2n(CC(=O)Nc2cccc(C)c2C)c1=O | x | i | x | x | i | x
CCc1cccc(CC)c1NC(=O)CN1C2CCCC1CC(NC(=O)Nc1cccc(OC)c1)C2 (centres undefined) | 12% | 21µM* | u | u | u | 9%
NS(=O)(=O)c1ccc(N2N=C(c3ccccc3)CC2c2cccc(Br)c2)cc1 (centres undefined) | 5.2µM* | u | -22% | -16% | i | 23µM*
Brc1ccc(CSc2nnc(Cc3c[nH]c4ccccc34)o2)cc1 | u | 18µM* | -5% | -21% | i | 0%
CC(CS(=O)(=O)c1ccc2c(c1)NC(=O)CS2)C(=O)N1CCN(c2cccc(Cl)c2)CC1 (centres undefined) | 16% | i | -5% | -9% | 23µM* | 11%
CCCNC(=O)CSc1ccc(S(=O)(=O)N(C)C2CCCCC2)cn1 | x | i | 1% | 3% | i | x
SMILES | MCF10A rereplic | KB-V1 MDR tox | HT1080NT lethal | HT1080 IDH1KD tx | KB-3-1 cytotox | SW480 rereplic
COc1ccccc1CN(Cc1ccco1)c1cnc(S(C)(=O)=O)nc1C(=O)Nc1ccccc1Cl | x | u | x | x | i | x
COc1cccc2sc(N(CCCN(C)C)C(=O)c3ccc(S(=O)(=O)N4CCCc5ccccc54)cc3)nc12 | u | u | 18µM* | u | u | u
Cc1ccc(S(=O)(=O)NC(=O)NCc2ccco2)cc1 | -7% | i | -4% | -4% | u | -2%
OC(c1ccccc1)(c1nc(-c2ccc(F)c(Cl)c2)cs1)C(F)(F)F (centres undefined) | x | i | u | 18µM* | i | x
O=C(CSc1nc(C2CC2)nc2ccccc12)Nc1ccccc1 | -5% | i | -14% | 1% | i | 0%
COc1ccc(CN(Cc2ccccc2)C(=O)c2ccno2)cc1COc1ccc(NC(C)=O)cc1 | x | x | -1% | 7% | x | x
O=C(NCc1cccs1)C1CCN(C(=O)N2CCOc3ccc(Cl)cc32)CC1 | x | i | x | x | i | x
Cn1c(CN2CCOCC2)nc2cc(NC(=O)c3ccccc3Cl)ccc21 | 19% | u | 2% | 13% | i | -9%
O=C(Cc1ccc(Cl)cc1)N/N=C/c1ccc(O)c(O)c1 | x | u | -16% | -29% | u | x
CCSc1nc2c(c(=O)[nH]c(=O)n2C)n1CC(O)COc1ccc(Cl)cc1 (centres undefined) | x | i | x | x | i | x
Oc1c(N=NC(=S)Nc2ccccc2F)c2ccccc2n1Cc1ccccc1 | u | i | -1% | -5% | u | 1%
COc1ccc(OC)c(/C=N/NC(=O)CCN2CCN(C(c3ccccc3)c3ccccc3)CC2)c1 | 15µM* | u | u | -28% | i | 7%
COc1cccc(N2CCN(c3ncc4c(n3)CCN(Cc3ccc(Br)cc3)C4)CC2)c1 | x | i | x | x | u | x
Cc1cc(NC(=O)c2cc(-c3ccc(Br)cc3)on2)nn1Cc1ccc(Cl)cc1 | x | i | x | x | i | x
CC1=C(C(=O)OCc2ccc3c(c2)OCO3)C(c2ccccc2)NC(=O)N1 (centres undefined) | -7% | 12µM* | u | u | 23µM* | -3%
CCOC(=O)c1c(-c2ccc(C)cc2)csc1NC(=O)CCN1CC(C)OC(C)C1 (centres undefined) | 21µM* | u | -17% | u | u | 3%
COc1cccc(C2=CC(c3cccc(OC)c3OC)n3nnnc3N2)c1 (centres undefined) | 8.9µM* | u | u | 16µM* | i | 1%[9.22 µM]
CC1OC2(C)OC(=N)C1(C#N)C(C#N)(C#N)C2c1ccccc1 (centres undefined) | u | i | -4% | 4% | i | -99%
O=C(CSc1nccn1Cc1ccc(F)cc1)NCc1ccc(F)cc1 | x | i | x | x | i | x
